Screening results: PubChem BioAssay, Broad Institute
Only some compounds are listed: those with a hit (about 0.53% of all), similar ones and a draw of the others.
TcdB inh = blocks C. difficile toxin B glycohydrolase activity. inhibition, % at 9.99 µM. AID 652162. 0.24% of 350,000 active. TcdB glycohydrolase enzymatic assay, plate reader. P18177; in the data active = inhibition above about 10%
Target sequence (P18177 whole entry, looked up): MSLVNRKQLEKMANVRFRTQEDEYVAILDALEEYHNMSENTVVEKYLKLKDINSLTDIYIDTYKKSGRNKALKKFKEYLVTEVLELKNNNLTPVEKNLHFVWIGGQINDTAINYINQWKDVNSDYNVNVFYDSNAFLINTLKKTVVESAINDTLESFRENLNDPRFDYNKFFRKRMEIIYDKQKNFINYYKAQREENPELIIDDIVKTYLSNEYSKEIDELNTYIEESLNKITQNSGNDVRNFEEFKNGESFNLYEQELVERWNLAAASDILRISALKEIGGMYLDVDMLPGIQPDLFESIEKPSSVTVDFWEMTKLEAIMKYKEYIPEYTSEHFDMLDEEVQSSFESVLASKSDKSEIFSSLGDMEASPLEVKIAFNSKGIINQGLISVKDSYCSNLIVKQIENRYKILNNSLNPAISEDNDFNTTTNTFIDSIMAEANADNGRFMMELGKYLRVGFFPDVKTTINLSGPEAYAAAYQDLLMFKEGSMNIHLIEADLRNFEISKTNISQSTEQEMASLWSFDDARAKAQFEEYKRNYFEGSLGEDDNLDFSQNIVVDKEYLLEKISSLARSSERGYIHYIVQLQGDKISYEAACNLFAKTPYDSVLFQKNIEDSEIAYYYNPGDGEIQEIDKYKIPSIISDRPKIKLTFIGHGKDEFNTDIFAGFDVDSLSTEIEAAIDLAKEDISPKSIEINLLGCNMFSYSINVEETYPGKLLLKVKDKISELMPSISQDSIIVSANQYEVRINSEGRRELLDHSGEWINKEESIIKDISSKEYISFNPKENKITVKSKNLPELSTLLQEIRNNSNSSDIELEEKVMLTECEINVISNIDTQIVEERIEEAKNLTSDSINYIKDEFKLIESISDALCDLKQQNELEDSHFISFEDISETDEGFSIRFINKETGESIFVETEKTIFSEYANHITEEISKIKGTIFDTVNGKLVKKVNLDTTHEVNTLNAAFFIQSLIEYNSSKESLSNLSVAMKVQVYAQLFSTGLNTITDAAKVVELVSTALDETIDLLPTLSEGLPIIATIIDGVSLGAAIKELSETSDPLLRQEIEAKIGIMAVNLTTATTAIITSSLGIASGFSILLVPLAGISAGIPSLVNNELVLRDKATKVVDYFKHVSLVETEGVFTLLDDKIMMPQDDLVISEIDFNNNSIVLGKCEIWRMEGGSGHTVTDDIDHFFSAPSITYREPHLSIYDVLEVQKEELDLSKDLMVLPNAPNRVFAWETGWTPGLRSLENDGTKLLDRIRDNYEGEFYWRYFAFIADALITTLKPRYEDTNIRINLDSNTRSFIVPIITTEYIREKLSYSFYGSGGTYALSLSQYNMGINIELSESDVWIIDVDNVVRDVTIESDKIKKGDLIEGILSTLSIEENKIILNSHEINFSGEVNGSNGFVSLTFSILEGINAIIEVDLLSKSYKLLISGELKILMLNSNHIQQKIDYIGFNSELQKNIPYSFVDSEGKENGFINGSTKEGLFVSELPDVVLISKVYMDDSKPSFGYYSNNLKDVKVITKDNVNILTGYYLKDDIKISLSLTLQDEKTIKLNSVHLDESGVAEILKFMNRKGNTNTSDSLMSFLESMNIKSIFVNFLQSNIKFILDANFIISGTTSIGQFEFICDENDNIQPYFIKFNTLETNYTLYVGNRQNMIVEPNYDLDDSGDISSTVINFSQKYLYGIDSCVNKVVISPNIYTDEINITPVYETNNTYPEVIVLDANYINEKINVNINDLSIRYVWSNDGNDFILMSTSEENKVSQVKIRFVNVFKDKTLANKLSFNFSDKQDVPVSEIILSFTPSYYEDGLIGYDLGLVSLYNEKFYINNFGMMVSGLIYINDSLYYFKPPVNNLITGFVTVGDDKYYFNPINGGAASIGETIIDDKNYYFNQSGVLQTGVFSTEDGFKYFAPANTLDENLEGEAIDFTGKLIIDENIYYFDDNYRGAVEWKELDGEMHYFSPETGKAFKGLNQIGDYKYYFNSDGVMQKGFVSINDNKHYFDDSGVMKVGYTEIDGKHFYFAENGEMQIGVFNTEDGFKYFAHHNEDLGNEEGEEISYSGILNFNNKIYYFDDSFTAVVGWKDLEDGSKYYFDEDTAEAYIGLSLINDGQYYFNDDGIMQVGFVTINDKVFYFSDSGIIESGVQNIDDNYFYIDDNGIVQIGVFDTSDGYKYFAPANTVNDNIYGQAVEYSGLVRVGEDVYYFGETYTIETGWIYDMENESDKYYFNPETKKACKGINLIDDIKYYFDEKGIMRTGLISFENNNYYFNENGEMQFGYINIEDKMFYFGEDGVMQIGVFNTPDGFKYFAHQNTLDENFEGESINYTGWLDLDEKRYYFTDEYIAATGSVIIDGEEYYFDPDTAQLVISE
BioA inh = blocks M. tuberculosis BioA enzyme activity; purified M. tuberculosis BioA enzyme, plate reader; inhibition, % at 9.99 µM; 0.096% of 360,000 active; AID 602481; in the data active = inhibition above about 40%
Yp Topo-I inh = inhibitors of Yersinia pestis topoisomerase I. Y. pestis Topo-I cleavage product accumulation, plate reader. activity, % at 10 µM. 0.064% of 360,000 active; in the data active = activity above about 50%, passing the limit was not always enough
PrP UTR inh = inhibition of PrP 5' UTR reporter expression; cell-based PrP 5' UTR mRNA reporter, plate reader; inhibition, % (concentration not given with the values); 0.35% of 340,000 active; in the data active = inhibition above about 52%
Large screens that a line does not name were inactive.

C[C@@H]1CN([C@@H](C)CO)S(=O)(=O)c2ccc(-c3ccncc3)cc2O[C@@H]1CN(C)Cc1ccc(Oc2ccccc2)cc1	TcdB inh 14 (no result: Yp Topo-I inh, PrP UTR inh)
CC(=O)Nc1n[nH]c(=S)s1	TcdB inh 18 (no result: BioA inh)
CO[C@H]1CN(C)C(=O)c2ccc(NC(=O)c3ccc4c(c3)OCO4)cc2OC[C@H](C)N(CCC(F)(F)F)C[C@H]1C	none (no result: Yp Topo-I inh, PrP UTR inh)
C[C@@H]1CN([C@H](C)CO)C(=O)Cc2cc(NC(=O)Nc3ccc(F)cc3)ccc2O[C@@H]1CN(C)C(=O)Nc1ccc(C(F)(F)F)cc1	none (no result: TcdB inh, Yp Topo-I inh, PrP UTR inh)
CN(C)CCCNC(=O)C[C@H]1CC[C@H]2[C@@H](COC[C@@H](O)CN2CC2CCCC2)O1	none (no result: Yp Topo-I inh, PrP UTR inh)
O=C(CSc1nc2ccccc2[nH]1)NC1CCCc2ccccc21 (configuration not stated)	TcdB inh 13 (no result: BioA inh)
COc1ccc(/C=C(/C#N)c2cccnc2)cc1OC	BioA inh 58
Cc1nn(C2CC(O)C(O)C(CO)O2)c(=O)[nH]c1=O (configuration not stated)	TcdB inh 13 (no result: BioA inh)
COc1ccc(/C=N/NC(=O)c2c(C)nc3ccc(Cl)cn23)cc1OC	none
CC(C)NC(=O)N1CC[C@@H]2[C@H]1c1cc(-c3ccc(F)cc3)ccc1N(C)[C@H]2CO	TcdB inh 12 (no result: BioA inh, Yp Topo-I inh, PrP UTR inh)
CN1C(=O)c2cc(NC(=O)Nc3ccccc3Cl)ccc2OC[C@H]2O[C@@H](CC(=O)NCCCN3CCOCC3)CC[C@H]21	TcdB inh 11 (no result: Yp Topo-I inh, PrP UTR inh)
CN(C)CC(=O)N1CC[C@@H]2[C@H]1c1cc(-c3ccccc3)ccc1N(C)[C@H]2CO	TcdB inh 12 (no result: Yp Topo-I inh, PrP UTR inh)
CC1C(=O)C(C)C(c2ccc([N+](=O)[O-])cc2)NC1c1ccc([N+](=O)[O-])cc1 (configuration not stated)	TcdB inh 18 (no result: BioA inh)
O=C(c1ccccc1)N1CC2(C1)[C@H](c1ccccc1)[C@@H](CO)N2C(=O)CC1CC1	none (no result: BioA inh, Yp Topo-I inh, PrP UTR inh)
COCC(=O)Nc1ccc2c(c1)[C@H]1C[C@H](CC(=O)NCc3ccc(Cl)cc3)O[C@H](CO)[C@H]1O2	none (no result: TcdB inh, Yp Topo-I inh, PrP UTR inh)
O=C(OCC#CCSc1nnc(-c2ccc(Br)cc2)o1)c1cccs1	none (no result: BioA inh)
CC(Oc1cc2oc(=O)c3c(c2cc1Cl)CCC3)C(=O)NCc1ccccn1 (configuration not stated)	BioA inh 63
Cn1cc(C(CO)Cc2ccccc2)c2ccccc21 (configuration not stated)	TcdB inh 20
COCC(=O)N1CC[C@@H]2[C@H]1c1cc(-c3ccc(OC)cc3)ccc1N(C)[C@H]2CO	TcdB inh 17 (no result: Yp Topo-I inh, PrP UTR inh)
O=C(Nc1ccccc1)/C(=C\c1ccncc1)NC(=O)c1ccccc1	none (no result: TcdB inh)
Cc1ccc2nc(Nc3nc(CSc4nnc(C)s4)cc(=O)[nH]3)nc(C)c2c1	Yp Topo-I inh 58 (no result: BioA inh)
Cc1cc(C)c(S(=O)(=O)c2cccc(Cl)c2)c(Cl)n1	none (no result: BioA inh)
CCCC#Cc1ccc2c(c1)O[C@@H](CN(C)CC1CCCC1)[C@H](C)CN([C@H](C)CO)S2(=O)=O	none (no result: BioA inh, Yp Topo-I inh, PrP UTR inh)
CC=Cc1ccc2n(c1=O)C[C@H]1[C@H](CO)[C@@H](C(=O)N(C)C)[C@@H]2N1Cc1cc(F)ccc1F (mixture of isomers)	none (no result: Yp Topo-I inh, PrP UTR inh)
O=C(c1cc(COc2c(F)cccc2F)on1)N(Cc1ccccc1)CC1CC1	Yp Topo-I inh 64
COc1cc(OC)cc(C(=O)Nc2ccc(Cn3ccnc3)cc2)c1	none
CN1CCN(C(=O)C[C@H]2C[C@@H]3c4cc(NC(=O)C5CCOCC5)ccc4O[C@@H]3[C@H](CO)O2)CC1	none (no result: Yp Topo-I inh, PrP UTR inh)
N/C(=N\OC(=O)c1ccccc1Cl)c1ccncc1	none (no result: BioA inh)
Cc1ccc(CSc2nc3nc(C)cc(C)c3c(=O)[nH]2)cc1	TcdB inh 13
CN(C)c1ccc(C(=S)Nc2ccccc2)cc1	none (no result: BioA inh)
CCCCn1c(C)cc(C)c(S(=O)(=O)c2ccccc2C)c1=O	Yp Topo-I inh 59 (no result: TcdB inh)
CC1CCCN(C(=S)Nc2ccc(F)cc2)C1 (configuration not stated)	TcdB inh 12 (no result: BioA inh)
COc1ccc(C(=O)OCC#CCSc2nnc(-c3cccc4ccccc34)o2)cc1	none
Clc1cccc(-c2nc(-c3ccccn3)no2)c1	none (no result: TcdB inh)
O=c1c2ccccc2nc(/C=C/c2ccc(O)cc2)n1-c1ccccc1O	TcdB inh 12
O=C(C1CCOCC1)N1CC[C@@H]2[C@@H](CO)Nc3ccc(-c4ccc(F)cc4)cc3[C@@H]21	TcdB inh 10 (no result: Yp Topo-I inh, PrP UTR inh)
CC(C)(C)C(=O)C1=C(O)C(=O)N(c2ccccc2)C1c1ccccc1 (configuration not stated)	TcdB inh 22
C[C@@H]1CN([C@@H](C)CO)C(=O)c2cc(NC(=O)Nc3ccccc3)ccc2O[C@@H](C)CCCCO[C@H]1CN(C)C(=O)c1ccccc1	none (no result: Yp Topo-I inh, PrP UTR inh)
COc1ccc(C(=O)Nc2ccccc2C(=O)O)cc1NC(=O)C(c1ccccc1)c1ccccc1	none (no result: BioA inh)
CC(C)Cc1nnc(NC(=O)CCC(=O)NCc2ccccc2Cl)s1	TcdB inh 13 (no result: BioA inh)
CCN(CC)S(=O)(=O)c1cc(C(=O)Nc2cccnc2Cl)ccc1Cl	TcdB inh 11, Yp Topo-I inh inconclusive (no result: BioA inh)
C=CCNc1n[nH]c(=S)s1	TcdB inh 15 (no result: PrP UTR inh)
CC12CC[C@H]3[C@@H](CCC4(O)C[C@H](O)CCC34/C=N/NC(=O)c3ccccc3Cl)C1(O)CCC2C1=CC(=O)OC1 (some centres not stated)	none (no result: BioA inh)
O=C(Cc1ccccc1)Nc1ccc(S(=O)(=O)N2CCCC2)cc1	none
COc1ccc(CN2CC3(CCN(C(=O)C4CC4)CC3)c3c(n(C)c4cc(OC)ccc34)[C@@H]2CO)cc1	none (no result: BioA inh, Yp Topo-I inh, PrP UTR inh)
Cc1ccc(NC(=O)COC(=O)CCC2CCCC2)c(Br)c1	Yp Topo-I inh 70 (no result: BioA inh)
O=C(COc1ccc(/C=N/NC(=O)c2ccc(O)cc2)cc1)Nc1cccc([N+](=O)[O-])c1	TcdB inh 15 (no result: BioA inh)
COc1ccccc1C(=O)OCC#CCSc1nnc(-c2cccc3ccccc23)o1	Yp Topo-I inh 52
O=C(Nc1ccc(O)cc1)/C(=C\c1ccncc1)NC(=O)c1ccccc1	TcdB inh 24
COc1cccc(C(=O)Nc2ccc3c(c2)C(=O)N(C)[C@@H]2CC[C@H](CC(=O)NCCCN4CCOCC4)O[C@@H]2CO3)c1	TcdB inh 12 (no result: Yp Topo-I inh, PrP UTR inh)
CCC(=O)N[C@@H]1C=C[C@@H](CC(=O)OC)O[C@@H]1CO	none (no result: Yp Topo-I inh, PrP UTR inh)
CC(=O)Nc1ccc(NC(=O)Cc2ccc(S(=O)(=O)N3CCCCC3)cc2)cc1	TcdB inh 13
C=CCOc1cccc(C2C(C(=O)c3cc4ccccc4o3)=C(O)C(=O)N2c2cc(C)on2)c1 (configuration not stated)	Yp Topo-I inh 69
COc1ccc2c3c(n(C)c2c1)[C@@H](CO)N(C(=O)Nc1ccc(F)cc1)CC31CN(C(=O)CN2CCOCC2)C1	none (no result: BioA inh, Yp Topo-I inh, PrP UTR inh)
CCN1CCN(c2oc(-c3ccccc3C)nc2S(=O)(=O)c2ccccc2)CC1	TcdB inh 10 (no result: BioA inh)
COc1cccc(C(=O)N2C[C@H]3[C@@H](c4ccccc42)[C@@H](CO)N3Cc2ccccc2Cl)c1	none (no result: TcdB inh, Yp Topo-I inh, PrP UTR inh)
COc1cc(/C=N/NC(=O)c2c(C)nc3ccc(Cl)cn23)cc(OC)c1OC	TcdB inh 13
N=C(N)c1ccc(N=Nc2c(O)ccc3c2[nH]c2ccccc23)cc1	TcdB inh 14 (no result: BioA inh)
Cc1ccc(SCc2cc(=O)[nH]c(Nc3nc(C)c4ccc(C)cc4n3)n2)cc1	Yp Topo-I inh 113 (no result: BioA inh)
COc1ccc(Br)cc1C(=O)Nc1ccc(O)cc1	TcdB inh 24
O=C(CCc1ccccc1)c1ccc2c(c1)OCCCO2	none (no result: TcdB inh)
CN1CCN(C(=O)C[C@@H]2C[C@@H]3c4cc(NC(=O)NC5CCCC5)ccc4O[C@@H]3[C@@H](CO)O2)CC1	none (no result: Yp Topo-I inh, PrP UTR inh)
